ATXN viability: viability counter-screen for ATXN expression inhibitors; hit rate 0.49% among 400,000; S2 cells (HEK-293 line with an ATXN2-luciferase reporter) viability, CellTiter-Fluor protease fluorescence, 24 h; Potency, µM (doses to about 56.7 µM), actives largely listed as cytotoxic; also: nearly all actives have a fitted effect of over 40% in size
ATXN2 expr inh: inhibitors of ATXN2 expression | Potency, µM (series often up to 57 µM), without a hit: at the highest dose activity change, negative = inhibition, hits mostly inhibitors | AID 1745845 | hit rate 0.72% among 360,000 | HEK-293 ATXN2-luciferase reporter, luminescence, 24 h; also: % is scaled to controls: 0 for no effect and ±100 for the full control effect; nearly all actives have a fitted effect of over 55% in size
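ATXN2-luciferase reporter cells (luciferase flanked by upstream and downstream ATXN2 gene portions) were treated 24 h at 37 °C with compounds at up to 57 uM. SteadyGlo luminescence gave expression; GF-AFC fluorescence gave viability.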
Nrf2 activator: activators of Nrf2 (ARE) signaling | AREc32 ARE-luciferase reporter (MCF7-derived line), luminescence, 24 h | hit rate 0.31% among 410,000 | Potency, µM (highest dose often 46.1 µM), inactives show at the highest dose activation, usual class: activators; also: % of control where 0% means no effect; nearly all actives have a fitted effect of over 65% in size
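Nrf2 activation is followed as ARE-luciferase induction in the AREc32 line after one day of compound treatment; luminescence is read with Steady-Glo.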
A549 tox: A549 cytotoxicity, counter-screen for Nrf2 inhibitors | A549 ARE-Fluc cells, CellTiter-Fluor viability, 18-24 h | Potency, µM (doses to about 46 µM), inactives show at the highest dose activity change, negative = cytotoxicity, actives largely listed as inhibitors | hit rate 0.16% among 390,000; also: % is scaled to controls: 0 for no effect and ±100 for the full control effect
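Cytotoxicity counterscreen: CellTiter-Fluor fluorescence was measured in A549 ARE_Fluc cells after 18-24 h of compound exposure in a concentration series. The subsequent BugLite luminescent read reports ARE-luciferase activity.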
Nrf2 inh: Nrf2 pathway inhibition | hit rate 2.1% among 360,000 | Potency, µM (doses to about 46 µM), without a hit: at the highest dose activity change, negative = inhibition, actives largely listed as inhibitors | A549 ARE-Fluc reporter, luciferase luminescence, 18-24 h; also: % is scaled to controls: 0 for no effect and ±100 for the full control effect; nearly all actives have a fitted effect of over 60% in size
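Nrf2 function is reported as luminescence of an ARE-controlled luciferase in A549 cells. Compounds were tested at several concentrations, and a CellTiter-Fluor read on the same wells flagged cytotoxicity.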
* hit, by the source's call; i = inactive; ? = inconclusive; / = not tested or not shown; ! = not confirmed by another sample. Hits are enriched below; roughly 2.9% of the tested compounds scored in any of these assays. Calls follow the shape of the dose curve; as a rule, active = well fitted curve in the direction sought with a large enough effect; inconclusive = small, poorly fitted or top-dose-only effect, or another doubt; inactive = no such curve, though single readings can be large; an effect the other way counts as inactive or inconclusive. Potency is read from the fitted curve at half-maximal effect.

SMILES | ATXN viability | ATXN2 expr inh | Nrf2 activator | A549 tox | Nrf2 inh
Cc1ccc(-c2nc3cccnc3o2)cc1NC(=O)COc1ccc(Cl)cc1C | 28µM* | 32µM* | 0% | -3% | ?
Cc1ccccc1C(=O)N1CCCC(CCC(=O)N2CCN(c3ccccn3)CC2)C1 (stereo unspecified) | i | -13% | 1% | -10% | 23µM*
Cc1nc(-c2ccc(C)c(N3CCN(C(=O)Nc4ccccc4C(F)(F)F)CC3)c2)no1 | i | -2% | 0% | -4% | /
C/C(=N\Nc1ncnc2sc(C)c(C)c12)c1ccccn1 | ? | 0.28µM* | 23% | 23µM* | ?
COc1ccc(C(=O)NC(=O)Nc2cc(C)ccn2)cc1 | ? | ? | -1% | 17% | 7.3µM*
COc1cccc(-c2cccc(-c3nc(C(=O)NCc4ccc5c(c4)OCO5)cc4c3[C@H](CCO)N(S(=O)C(C)(C)C)C4)c2)c1 (stereo partly specified) | 18µM* | ? | 3% | / | /
COc1cccc(C2c3c(ncn(-c4ccccc4Cl)c3=N)Oc3ccc4ccccc4c32)c1 (stereo unspecified) | / | / | / | 18% | -18%
CCCCOc1cccc(C(=O)N(Cc2ccc(Br)o2)C2CCS(=O)(=O)C2)c1 (stereo unspecified) | / | / | 1% | 0% | -29%
CCC(CO)[n+]1c(C)cc(/C=C2\Sc3ccccc3N2Cc2ccccc2)cc1C (stereo unspecified) | ? | ? | -1% | ? | 15µM*
Cc1ccc(S(=O)(=O)N(C)c2ccc(OCC(=O)Nc3nc4c(ccc5ccccc54)s3)cc2)cc1 | i | 8% | 0% | 0% | -12%
CCCC(=O)N(CCc1ccc(OC)cc1)Cc1nc2ccccc2c(=O)[nH]1 | i | -9% | -1% | -8% | 23µM*
CN(C)S(=O)(=O)c1cccc(NC(=O)CSc2nc3ccccc3[nH]2)c1 | i | -33% | 0% | -18% | 21µM*
O=C(/C=C/c1ccc(O)c(O)c1)c1ccccc1O | ? | 85% | ? | ? | -5%
CC(=O)c1c(C)[nH]c(C(=O)C(C)Sc2nnc(NC3CC3)s2)c1C (stereo unspecified) | i | -12% | 3% | -9% | 16µM*
Cn1c(=O)c2c(nc(NCCO)n2CCCc2ccccc2)n(C)c1=O | i | -27% | 1% | 0% | 21µM*
O=c1c2cn[nH]c2nc(SCc2ccccc2F)n1-c1ccc(Br)cc1 | i | -34% | 3% | -8% | ?
CC1(O)c2ccccc2C(=O)N1CCc1ccccc1F (stereo unspecified) | i | 54% | 7.1µM* | 4% | ?
Cc1ccc(NC(=O)COCc2cc(-c3cccs3)on2)cc1Cl | / | / | 7.1µM* | 15% | ?
CC(=O)c1ccc(OCC(O)CN(C)CCOc2ccc(Br)cc2)cc1 (stereo unspecified) | i | ? | 5% | -1% | 18µM*
CCOc1ccc(/C=C2\SC(=S)NC2=O)cc1OC | ? | 25% | 18% | -19% | -11%
O=C1Nc2ccc(S(=O)(=O)Nc3ccccc3O)c3cccc1c23 | i | 16% | 10% | -2% | 17%
CCc1nn2c(=O)cc(N3C(C)CNCC3C)nc2s1 (stereo unspecified) | / | / | / | -1% | 12%
Cc1ncc2c(c1CNC(=O)/C=C/c1cccs1)CCN(C(=O)C1CC(=O)OC13CCCCC3)C2 (stereo unspecified) | i | / | / | / | /
CCN(CC)C(=O)CSC(Nc1ccc(F)cc1)=C(C#N)C#N | i | 0% | 6% | -18% | 4%
Cc1cccc(NC(=O)/C(C#N)=C/c2ccc(C)o2)c1 | i | 52% | ? | -11% | ?
SMILES | ATXN viability | ATXN2 expr inh | Nrf2 activator | A549 tox | Nrf2 inh
Cc1cc(C)nc(N/N=C2/CCCC/C2=C\c2ccccc2)n1 | ? | 0.95µM* | 7% | -15% | -3%
O=C(O)c1ccccc1Nc1cc(Cl)c2nonc2c1[N+](=O)[O-] | i | 0% | 3% | ? | 5%
CCN(Cc1nc2ccccc2c(=O)[nH]1)C(=O)COc1ccccc1Cc1ccccc1 | ? | -17% | 1% | -15% | 16µM*
CCN(CC)c1ccc2c(C)c(Cl)c(=O)oc2c1 | / | 18% | 3% | ? | 7%
C=CC(=O)N1CCc2ccc(-n3c(=O)ccc4cnc5ccc(-c6cnn(C)c6)cc5c43)cc21 | / | 15µM* | / | / | /
CC(/C=C1\SC(=O)N(CCCC(=O)O)C1=O)=C\c1ccccc1 | i | 1.3µM* | -3% | -1% | 2.3µM*
COc1cc(OC)c(NC(=O)CCc2nc(C3=CCN(Cc4cccc(Cl)c4)CC3)no2)cc1Cl | i | -39% | 5% | ? | /
CCC(c1nnnn1C1CCCC1)N(Cc1cccs1)Cc1cc2cc(C)ccc2[nH]c1=O (stereo unspecified) | ? | 32µM* | 0% | ? | /
COc1ccc(NC(=O)CSc2ccc(NC(C)=O)cc2)cc1S(=O)(=O)N1CCOCC1 | i | 3% | 0% | 4% | 1%
CN1CCc2sc(NC(=O)Cc3ccccc3)c(C(=O)Nc3ccc(Cl)cc3)c2C1 | / | / | / | -3% | 18%
CCOc1ccc(NC(=O)NC(C)c2c(-n3cccc3)sc(C)c2C)cc1 (stereo unspecified) | / | / | 4% | -28% | 21µM*
CC(=O)Nc1sc2c(c1-c1nc3ccccc3s1)CN(C(C)C)CC2 | i | 3.5µM* | -2% | -12% | ?
CCC(=O)NC(c1cc(Cl)c2cccnc2c1O)c1cccn1C (stereo unspecified) | / | / | / | -11% | 26µM*
COc1ccc(NC(=O)C2Cc3c(-c4ccc(NC(C)=O)cc4)ccnc3O2)cc1OC (stereo unspecified) | i | -2% | 0% | / | /
O=C(O)c1ccccc1C(=O)Nc1ccc(Oc2cccc3ccccc23)cc1 | i | 1.6µM* | -2% | -10% | 21µM*
CC(C)C(NS(C)(=O)=O)c1nnc2n1CCN(Cc1cccc3ncccc13)CC2 (stereo unspecified) | i | / | / | / | /
COc1ccc(CNC(=O)CN(C)c2nn3c(=O)cc(C)nc3s2)cc1 | i | 3% | 0% | -3% | 4%
CCn1cc([N+](=O)[O-])c(C(=O)Nc2nc(-c3ccc(C)cc3)c(C)s2)n1 | ? | -11% | ? | -2% | -11%
Cc1ccccc1OCc1n(CC(=O)OC2CC(C)CCC2C(C)C)c2ccccc2[n+]1C (stereo unspecified) | 25µM* | ? | -3% | -13% | 18µM*!
COc1ccc2[nH]c3c(N4CCC(O)(c5cccc(C(F)(F)F)c5)CC4)ncnc3c2c1 | ? | 28µM* | -1% | ? | 23µM*
COc1ccccc1Nc1cc(C(=O)NCCCN(C)c2ccccc2)c2ccccc2n1 | i | 4% | 4% | -1% | /
